Screens: PubChem, several laboratories
ERp5 inh: ERp5 (human) disulfide isomerase inhibition. Q15084. ERp5 insulin aggregation, absorbance 650 nm, 90 min. inhibition, % at 9.99 µM. 350,000 compounds, 0.05% hits. AID 651711;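 active = mean replicate inhibition above about 25%, with every replicate also reaching it, limit read from the data, passing the limit was not always enough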
Target sequence (Q15084 whole entry, looked up): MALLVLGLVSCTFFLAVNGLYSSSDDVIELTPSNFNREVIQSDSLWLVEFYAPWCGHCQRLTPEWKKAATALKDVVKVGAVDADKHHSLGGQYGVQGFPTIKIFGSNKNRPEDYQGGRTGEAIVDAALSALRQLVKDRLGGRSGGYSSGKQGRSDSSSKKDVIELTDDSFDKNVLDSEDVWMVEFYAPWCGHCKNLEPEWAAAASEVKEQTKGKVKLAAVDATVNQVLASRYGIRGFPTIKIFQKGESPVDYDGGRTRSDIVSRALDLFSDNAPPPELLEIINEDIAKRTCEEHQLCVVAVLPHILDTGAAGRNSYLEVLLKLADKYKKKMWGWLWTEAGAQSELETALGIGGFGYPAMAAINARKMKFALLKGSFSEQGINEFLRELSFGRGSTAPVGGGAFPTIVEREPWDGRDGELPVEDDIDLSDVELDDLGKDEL
PDI inh: PDI (human) enzyme inhibition; 350,000 compounds, 0.052% hits; P07237; inhibition, % at 10 µM; PDI insulin aggregation turbidity, A650, 90 min;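 active = mean inhibition across replicates of 30% or more, whatever share of single replicates reach that level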
PvdQ inh: P. aeruginosa PvdQ acylase inhibition; 340,000 compounds, 0.063% hits; purified PvdQ acylase, fluorescence plate reader; inhibition, % at 10 µM; in the data active = inhibition above about 30%, passing the limit was not always enough;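 note: 0% = vehicle neutral wells and 100% = reference inhibitor wells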
Efflux pump inh: blocks antifungal efflux pumps in multiplex yeast assay; S. cerevisiae Candida pump triplex, Nile Red efflux; inhibition, % at 10 µM; 330,000 compounds, 0.44% hits;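 active = plate passing quality check with inhibition over a set limit, or well fluorescence over plate mean plus 4 SD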;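 note: Nile Red retained in pooled yeast measured as flow cytometry median fluorescence; 0% = buffer negative control and 100% = Enniatin B positive control; higher means more Nile Red kept so more efflux inhibition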
Rtt109 HAT inh: inhibitors of Candida albicans Rtt109/Vps75 histone acetyltransferase; Q5AAJ8; purified Rtt109/Vps75, ThioGlo CoA-SH fluorescence, 4 h; inhibition, % at 34.9 µM; 330,000 compounds, 0.16% hits;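 active = inhibition of at least 50% in every replicate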
* hit, by the source's call; . = not tested or not shown. The list is not random: actives were taken first. Their share in the collection is about 0.54%.

SMILES | ERp5 inh | PDI inh | PvdQ inh | Efflux pump inh | Rtt109 HAT inh
O=C(N/N=C1\CCCc2ccccc21)c1ccccc1Cl | 28* | 5 | 0 | 0 | -13
CC(C)Cn1c(N)c(C(=O)COC(=O)c2cc(F)cc(F)c2)c(=O)n(C)c1=O | -8 | 3 | 4 | 0 | -1
C[C@@H]1CCCCO[C@@H](CN(C)Cc2ccc(C(=O)Nc3ccccc3N)cc2)[C@@H](C)CN([C@H](C)CO)C(=O)c2cc(NC(=O)Cc3ccccc3)ccc2O1 | 4 | . | . | . | .
COc1cc2c(=O)n(Cc3ccco3)c(=O)n(CC(=O)c3ccc(Br)cc3)c2cc1OC | . | 4 | -13 | 0 | -21
Clc1ccc(C[n+]2cc(-c3ccccc3)n3c2CCC3)cc1Cl | -1 | 18 | 11 | 0 | 1
Cc1ccc(S(=O)(=O)N2CCN(C(=O)CCc3nc4ccccc4c(=O)[nH]3)CC2)c(C)c1 | 26* | -4 | -1 | 0 | -6
Cc1cc(C(=O)Nc2cccc3c2O[C@@H](CN(C)S(=O)(=O)c2ccccc2)[C@H](C)CN([C@H](C)CO)C3=O)n(C)n1 | -6 | . | . | . | .
CCCCCCCCCCn1c2c(c(=N)c3c1CCC3)CCC2 | . | 1 | -2 | 0 | 77*
CCOC(=O)N1CCN(c2nc3ccccn3c(=O)c2C=O)CC1 | 2 | -3 | 31* | 0 | -7
CCCOc1ccc(C(=O)CCC(=O)OCC(=O)Nc2ccc(OCC)cc2)cc1 | 0 | . | . | 0 | .
CCc1ccccc1NC(=O)C1CCN(C(=O)c2ccc([N+](=O)[O-])cc2)CC1 | -1 | -9 | 11 | 0 | 58*
O=C(C[C@H]1C[C@@H]2c3cc(NC(=O)Nc4ccccc4F)ccc3O[C@@H]2[C@H](CO)O1)NCC(F)(F)F | 2 | . | . | . | .
CC1CCN(c2ccccc2NC(=O)c2cc([N+](=O)[O-])ccc2N2CCOCC2)CC1 | 0 | 0 | -8 | 0 | 54*
CC(=O)C1CCN(Cc2ccccc2)CC1 | . | 2 | 6 | 0 | -6
COc1ccc(S(=O)(=O)N(C)C[C@@H]2OCCCC[C@H](C)Oc3ccc(NC(=O)Nc4ccc(C(F)(F)F)cc4)cc3C(=O)N([C@@H](C)CO)C[C@H]2C)cc1 | 14 | . | . | . | .
O=C(O)CCCCCN1C(=O)/C(=C\c2ccc(-c3ccc(Cl)cc3)o2)SC1=S | 3 | -2 | 9 | 1 | 11
CO[C@H]1CN(C)C(=O)c2cc(NC(=O)CC(F)(F)F)ccc2OC[C@H](C)N(C(=O)C2CCOCC2)C[C@@H]1C | 6 | . | . | . | .
CCOC(=O)N1CCN(c2ccc(Cl)cc2)CC1 | -3 | 9 | 44* | 0 | 1
COc1ccc(C2Nc3ccc4ccccc4c3-c3c2c(=O)oc2ccccc32)cc1 (stereo not given) | . | -4 | 6 | 1.7* | 39
COc1ccc(NC(=O)N(C)C[C@@H]2Oc3ccc(NC(=O)Nc4ccc(F)cc4)cc3CC(=O)N([C@@H](C)CO)C[C@@H]2C)cc1 | 79* | . | . | . | .
C[C@H]1CN([C@@H](C)CO)C(=O)c2c(c3ccccc3n2C)-c2ccccc2CO[C@@H]1CN(C)Cc1ccc(Oc2ccccc2)cc1 | -2 | . | . | . | .
N#CC(c1ccc(F)cc1)c1ccc(C(=O)c2ccccc2)cc1 (stereo not given) | . | 24 | 48* | 0 | 1
CCCNC(=O)N1CC2(CCN(S(=O)(=O)c3ccc(OC)cc3)CC2)c2c(n(C)c3cc(OC)ccc23)[C@@H]1CO | -2 | . | . | . | .
COc1ccccc1S(=O)(=O)N1C[C@H](O)COC[C@H]2O[C@@H](CC(=O)O)CC[C@@H]21 | 36* | . | . | . | .
CCNC(=O)[C@@H]1[C@@H](CO)[C@@H]2Cn3c(ccc(-c4ccc(OC)cc4)c3=O)[C@@H]2N1Cc1ccccc1 | 1 | . | . | . | .
SMILES | ERp5 inh | PDI inh | PvdQ inh | Efflux pump inh | Rtt109 HAT inh
COc1ccc(CN2C(=O)C(C)Nc3ncnc(N4CCOCC4)c32)cc1 (stereo not given) | 4 | 1 | -6 | 0 | 2
COc1cc(/C=C/C(=O)/C=C(O)/C=C/c2ccc(O)c(OC)c2)ccc1O | 10 | 46* | 4 | 1 | 4
COc1cc2c(cc1OC)C(c1ccccc1)NCC2 (stereo not given) | 4 | 0 | 2 | 0 | -5
COc1ccc2c3c(n(C)c2c1)[C@H](CO)N(S(C)(=O)=O)CC31CCN(CC2CCCC2)CC1 | 60* | . | . | . | .
CCN(CC)c1ccc(/C=C/C(=O)C2C(=O)C=C(C)OC2=O)cc1 (stereo not given) | -3 | -1 | 12 | 7.6* | 4
COc1ccc(C2c3ccc(O)cc3Oc3ncn(Cc4ccco4)c(=N)c32)cc1OC (stereo not given) | 5 | 33* | -9 | 0 | 0
O=C1NC(=S)CN1c1ccccc1 | 1 | 4 | -18 | 0 | 141*
CC(C)(C)c1ccc(-n2ncc3c2CCCC3NC(=O)c2csnn2)cc1 (stereo not given) | 3 | -7 | 5 | 0 | 2
Cc1ccc(C2=NN(CC(=O)NCc3cccnc3)C(=O)CC2)cc1 | . | . | . | -10 | .
C[C@@H]1CN([C@H](C)CO)C(=O)Cc2cc(NC(=O)C3CC3)ccc2O[C@H]1CN(C)C(=O)Nc1ccc(F)cc1 | -1 | . | . | . | .
O=C(C1CC1)N1CCCCN2[C@H](C1)[C@@H](c1ccc(C#CC3(O)CCCC3)cc1)[C@@H]2CO | 3 | . | . | . | .
O=C(NC(=S)Nc1ccc(O)cc1)c1cncc(Br)c1 | -6 | -3 | -18 | 0 | 0
Cc1ccc(-c2ccc(C3[C@@H]4CN(S(=O)(=O)c5cccc(C)c5)C[C@H]3N4)cc2)cc1 (stereo not given in full) | -3 | . | . | . | .
CC1CCc2c(sc(N)c2C(N)=O)C1 (stereo not given) | 3 | 4 | 7 | 0 | 50*
Cc1ccc(-c2ccc([C@@H]3[C@H]4CN(C(=O)c5cccnc5)CC(=O)N4[C@H]3CO)cc2)cc1 | -4 | . | . | . | .
Cc1c(C(=O)Nc2ccc(S(=O)(=O)N(C)C3CCN(C)CC3)cc2)oc2c(Cl)cccc12 | 19 | 3 | -9 | 0 | 66*
O=C(NN1C(=O)/C(=C/C=C/c2ccco2)SC1=S)c1ccncc1 | -4 | 0 | . | 1.1* | .
C[C@H]1CN([C@@H](C)CO)C(=O)CCCn2cc(nn2)CO[C@@H]1CN(C)Cc1cccc(C(F)(F)F)c1 | 44* | . | . | . | .
C/C(=N/NC(=O)c1cccs1)c1cccs1 | . | -7 | -16 | 0 | -5
O=C(c1cc(NC(=O)C23CC4CC(CC(C4)C2)C3)cc(NC(=O)C23CC4CC(CC(C4)C2)C3)c1)N1CCCCC1 | . | . | . | 1.1* | .
CCOC(=O)CN1CC23C=CC(O2)C(C(=O)Nc2cc(OC)ccc2OC)C3C1=O (stereo not given) | 1 | . | -2 | 0.9* | -6
CCOc1ccc(C(=O)Nc2cccc(C)n2)cc1 | . | -3 | 51* | 0 | 7
